# Measured values from PubChem BioAssay.
# The source made the active and inactive calls. No rule for the calls is given here.
# Target: Pantothenate synthetase (Mycobacterium tuberculosis (strain ATCC 25618 / H37Rv)) (UniProt P9WIL5)
# Test: Coupled enzyme confirmation of inhibitors against recombinant Mtb PanC (AID 375);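 also: 0% = full reaction with vehicle and 100% = no enzyme background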
# Conditions: coupled enzyme assay; at 10 µM, stronger effect = higher value
# Sequence of Pantothenate synthetase (Mycobacterium tuberculosis (strain ATCC 25618 / H37Rv)) (P9WIL5 whole entry, looked up): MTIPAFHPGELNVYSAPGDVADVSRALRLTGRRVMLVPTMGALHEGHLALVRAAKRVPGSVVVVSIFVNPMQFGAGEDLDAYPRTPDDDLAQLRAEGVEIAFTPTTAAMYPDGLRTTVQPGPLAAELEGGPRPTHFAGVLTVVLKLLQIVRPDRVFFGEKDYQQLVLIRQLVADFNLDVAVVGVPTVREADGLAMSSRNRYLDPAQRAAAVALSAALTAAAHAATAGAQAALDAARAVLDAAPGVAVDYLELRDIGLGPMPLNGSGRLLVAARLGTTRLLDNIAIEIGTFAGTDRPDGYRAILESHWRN
row,Compound,inhibition
1,COc1ccccc1C(=O)N1CCNC(=O)C1CC(=O)Nc1ccc(Cl)cc1 (stereo not given),0% (inactive)
2,CC(C)CSc1nc2ccccc2n1CC(N)=O,5% (inactive)
3,CCOC(=O)Nc1sc(=S)n(C)c1C,9% (inactive)
4,CCCc1nnc2n1N=C(c1ccc(OC)c(OC)c1)CS2,0% (inactive)
5,COC(=O)Cn1c2ccccc2c2nc(C)sc21,0% (inactive)
6,CC(C)CNS(=O)(=O)c1ccc(CCC(=O)NCc2ccco2)cc1,2% (inactive)
7,CCN(CC)CCN1C(=O)C(O)=C(C(=O)c2cccs2)C1c1ccc(C)o1 (stereo not given),0% (inactive)
8,Cc1ccc(C)c2[nH]c(=O)c(CN(CCN3CCCC3)C(=O)Nc3cccc(Cl)c3)cc12,0% (inactive)
9,O=C(Oc1ccc2ccc(OC(=O)N3CCOCC3)cc2c1)N1CCOCC1,0% (inactive)
10,CCOc1ccc(N(CC(=O)OC)S(=O)(=O)c2ccc(OC)c(OC)c2)cc1,0% (inactive)
11,CCCCNC(=O)c1cc(-c2ccc(F)cc2)on1,6% (inactive)
12,O=C(NCC(=O)N1CCC(N2CCCCC2)CC1)C1CCCCC1,3% (inactive)
13,CCCOC(=O)c1ccc(-c2c(C)noc2-c2ccc(OC)cc2O)o1,0% (inactive)
14,c1ccc(-c2cn3cccnc3n2)cc1,0% (inactive)
15,Nc1nc(CSCc2ccccc2)nc(N2CCOCC2)n1,1% (inactive)
16,O=C(O)CCNc1ccc2c(c1)OCCO2,0% (inactive)
17,C/C=C/CSc1nc2c(c(=O)[nH]c(=O)n2C)n1Cc1ccc(C)cc1,4% (inactive)
18,COc1ccccc1C1C(C(C)=O)=C(O)C(=O)N1CCc1ccccc1 (stereo not given),8% (inactive)
19,CS(=O)(=O)c1ccc2nc(NC(=O)CCC(=O)c3cccs3)sc2c1,1% (inactive)
20,CCc1cccc(NC(=O)CCc2nc(-c3cccs3)no2)c1,0% (inactive)

row,Compound,inhibition
1,CCC(C)NCC(O)COCc1ccc(Cl)cc1 (stereo not given),4% (inactive)
2,CCOCCCNC(=O)C1CCN(S(=O)(=O)c2c(C)noc2/C=C\c2ccc(OC)cc2)CC1,8% (inactive)
3,CCOC(=O)CSc1nnc([C@H](C)NC(=O)OC(C)(C)C)o1,0% (inactive)
4,Cc1cccc(N(C)C(=O)c2coc(=O)c3ccccc23)c1,0% (inactive)
5,CCc1nc(N)c(C#N)c(-c2ccc(OC)c(OC)c2)c1C,2% (inactive)
6,COc1ccc(CN(C)CC(=O)c2c(N)n(Cc3ccccc3)c(=O)n(C)c2=O)c(OC)c1,0% (inactive)
7,COc1ccc(-c2nc(C#N)c(N3CCOCC3)o2)cc1OC,0% (inactive)
8,FC(F)(F)c1cc(-c2ccco2)nc(NCc2ccco2)n1,0% (inactive)
9,COCCOC(=O)C1=C(C)Nc2ncnn2C1c1ccc(F)cc1 (stereo not given),0% (inactive)
10,Cc1cc(C)c2c(N)c(C(=O)c3ccccc3)oc2n1,0% (inactive)
11,CC(=O)c1c(C)nn(CC(O)COc2ccc3c(c2)CCC3)c1C (stereo not given),0% (inactive)
12,Cn1c(=O)c2c(nc(SCC(=O)NCc3ccco3)n2C)n(C)c1=O,0% (inactive)
13,Clc1cccc(-c2nn3c(Cn4cnc5ccccc54)nnc3s2)c1,0% (inactive)
14,Cc1cccc(C)c1NC(=O)COC(=O)c1nonc1N,0% (inactive)
15,Cc1sc2c(c1C)CN(C1CC(C)(C)NC(C)(C)C1)CN2C(=O)c1ccco1,7% (inactive)
16,COc1ccc(NCc2nnc(SCC(=O)Nc3cc(C)cc(C)c3)o2)cc1,0% (inactive)
17,CCOC(=O)c1[nH]c2ccc(Br)cc2c1NC(=O)CNC,4% (inactive)
18,O=C(Cn1ncc2c1-c1ccccc1OC2)N1CCN(c2ccccn2)CC1,0% (inactive)
19,CCOCC(O)CS(=O)Cc1ccccc1 (stereo not given),0% (inactive)
20,Cc1nn(Cc2ccccc2)c2c1C(c1ccncc1)C(C#N)=C(N)O2 (stereo not given),0% (inactive)
